Source: PubChem BioAssay (EPA / NIEHS)
The source made the active and inactive calls. How the source made its calls: active means hit-call score of the fitted dose curve at least 0.9, where 1 is the maximum; inactive means score below 0.9.

read-out: Caspase-3 (Homo sapiens) (UniProt P42574); assay: LTEA_HepaRG_CASP3: Life Technologies and Expression Analysis (LTEA) Assay for cysteine-aspartic acid protease (CASP3) using HepaRG (AID 2283477); conditions: mRNA level, 48 h; actives raise or lower the signal
Description: LTEA_HepaRG is a cell based, multiplexed-readout assay that uses HepaRG, a human liver cell line, with measurements taken at 48 hours after chemical dosing on a 96-well plate.LTEA_HepaRG_CASP3 is one of 102 assay component(s) measured in the LTEA HepaRG cell culture assay. It is a marker of Cell proliferation, survival, death.Data from the assay component LTEA_HepaRG_CASP3 was analyzed into 1 endpoint. This assay endpoint, LTEA_HepaRG_CASP3, was analyzed with bidirectional fitting relative to DMSO as the negative control and baseline of activity. Using a type of inducible reporter, measures of mRNA induction for gain or loss-of-signal activity can be used to understand regulation of transcription factor activity. To generalize the intended target to other relatable targets, this assay endpoint is annotated to the protease intended target family, where the subfamily is cysteine protease.
A total of 1060 chemcials from the ToxCast library were tested in eight-point concentration-response experiments. Cell culture and cytotoxicity assays were conducted at Thermo Fisher Scientific's Custom Services facility (Madison, WI). A single lot of human HepaRG cells (Thermo Fisher Scientific, Frederick, MD) was used for the cell culture experiments. 96-well format collagen type I coated plates of human HepaRG cells were prepared using established methods. Briefly, cryopreserved HepaRG cells were thawed, plated at a density of approximately 100,000 cells/well in HepaRG Thaw, Plate, and General Purpose media (HPRG770, Thermo Fisher Scientific), and incubated for 48 hours. 0.5% DMSO was selected as vehicle control to balance the requisite need of DMSO in HepaRG cultures to maintain differentiation (for example, baseline metabolism, proportions of hepatocytes vs. cholangiocytes), while enabling further hepatic receptor pathway activation (for example, PXR and CAR) in response to chemical exposure. 48 hours after plating, the culture medium was replaced with HepaRG Serum-Free Incudtion Media. Cells were exposed to each test chemical in duplicate and maintained in CO2 incubators for another 48 hours. Chemical plates were thawed to room temperature and 200x concentrations of treatment groups were prepared. 8-point conentration-reponse curves were made with the highest exposure at 100 uM, followed by half-log dilutions, all in 0.5% DMSO. Each test plate contained variouse controls, induction positive controls (1mM phenobarbital), cytotoxicity positive controls ([…] aflatoxin B1), vehicle controls (0.5% DMSO), and total lysis controls (0.5% DMSO). Cell morphology images were taken using an Essen IncuCyte FLR automated microscope, with six 96-well plates imaged in about 24 minutes. Images were captured and exported and JPEG files. Spent culture media was transfered to black-well plates for the LDH assay, and remaining media was sorted at -80 C for later use. Cells were treated with RLT buffer and frozen until shipped for gene expression analysis. Total RNA was isolated from the cell suspension in 75 uL of Buffer RLT (Qiagen, Germantown, MD 20874) by Quintiles/Expression Analysis (Durham, NC) using a custom isolation procedure. Total RNA from each plate well was transferred to a preamplification plate. Fluidigm's 96.96 Dynamic ArrayTM (Fluidigm, Amsterdam, the Netherlands) technology was used for gene expression analyses by quantitative reverse transcription polymerase chain reaction (qRT-PCR, performed by Quintiles/Expression Analysis, Durham, NC)89. Standard TaqManTM Assays (Applied Biosystems/ThermoFisher Scientific, Foster City, CA) were used to assess the expression of 93 genes selected based on their selectivity and sensitivity to important hepatic receptors known to be modulated by environmental chemicals; importance in human hepatocyte functionality; and hepatotoxicity. […]

Sequence of Caspase-3 (Homo sapiens) (P42574 whole entry, looked up): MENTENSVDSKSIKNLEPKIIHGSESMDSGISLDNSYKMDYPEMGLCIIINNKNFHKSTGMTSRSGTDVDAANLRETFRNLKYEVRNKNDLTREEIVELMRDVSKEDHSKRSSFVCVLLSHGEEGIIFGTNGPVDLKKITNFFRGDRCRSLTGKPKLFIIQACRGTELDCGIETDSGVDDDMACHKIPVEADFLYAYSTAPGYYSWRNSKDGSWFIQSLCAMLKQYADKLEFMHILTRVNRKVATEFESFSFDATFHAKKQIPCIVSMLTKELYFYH

AC50, active:
CN(C)c1ccc(Cc2ccc(N(C)C)cc2)cc1 50 µM

outcome, inactive:
Cn1c(=O)cc(Oc2ccc(F)cc2F)c2cnc(NCC(C)(C)O)nc21, C1=CCCC=CCCC=CCC1, CC(C)=CCC/C(C)=C\CO, CC(C)CCCCCCOC(=O)c1ccc(C(=O)OCCCCCCC(C)C)c(C(=O)OCCCCCCC(C)C)c1, CC1=CC(=O)CC(C)(C)C1, O=C(O)c1cc(N=Nc2ccc(S(=O)(=O)Nc3ccccn3)cc2)ccc1O, CC[C@H]1OC(=O)[C@H](C)[C@@H](O[C@H]2C[C@@](C)(OC)[C@@H](O)[C@H](C)O2)[C@H](C)[C@@H](O[C@@H]2O[C@H](C)C[C@H](N(C)C)[C@H]2O)[C@](C)(O)C[C@@H](C)C(=O)[C@H](C)[C@@H](O)[C@]1(C)O, COC(=O)CC(=O)OC, O=C(OC[C@H]1O[C@@H](OC(=O)c2cc(O)c(O)c(OC(=O)c3cc(O)c(O)c(O)c3)c2)[C@H](OC(=O)c2cc(O)c(O)c(OC(=O)c3cc(O)c(O)c(O)c3)c2)[C@@H](OC(=O)c2cc(O)c(O)c(OC(=O)c3cc(O)c(O)c(O)c3)c2)[C@@H]1OC(=O)c1cc(O)c(O)c(OC(=O)c2cc(O)c(O)c(O)c2)c1)c1cc(O)c(O)c(OC(=O)c2cc(O)c(O)c(O)c2)c1, Cc1ccc(C)c(O)c1, CCOCCO, C[C@](N)(Cc1ccc(O)c(O)c1)C(=O)O, C1N2CN3CN1CN(C2)C3, COCCOc1cc2cc(C(=O)NC3CCN(C(C)C)CC3)n(CC(=O)Nc3ccc(Cl)cn3)c2cn1, CCOC(=O)c1ccc(C2CCC(NC[C@H](O)COc3ccc(O)c(NS(C)(=O)=O)c3)CC2)cc1 (stereo not given in full), O=C(O)c1cccc(Oc2ccccc2)c1, O=P(OC(CCl)CCl)(OC(CCl)CCl)OC(CCl)CCl, CC/C(=C\C(=N/O)C(N)=O)C(C)[N+](=O)[O-] (stereo not given), Nc1ccc(Nc2ccccc2)cc1, CN(C)c1ccc(N=NS(=O)(=O)O)cc1, COC(=O)c1ccccc1O, COc1ccc2sc(C(=O)Nc3nnn[nH]3)c(OC(C)C)c2c1, CCc1cc(SCc2sc(-c3ccc(C(F)(F)F)cc3)nc2CN2CCN(c3ccc(OC)cc3)CC2)ccc1OCC(=O)O, Cn1cnc([N+](=O)[O-])c1Sc1ncnc2nc[nH]c12, Nc1cccc(N)c1, NC(=O)NO, CCCCCCCCO, CC(C)c1cccc(C(C)C)c1N1C(=O)c2ccc(O)cc2C1=O, CC(C)=CCCC(C)CCO (stereo not given), CC(C)=CCCC(C)=CC=O, CC[C@H](C)C(=O)O[C@H]1C[C@@H](C)C=C2C=C[C@H](C)[C@H](CC[C@@H]3C[C@@H](O)CC(=O)O3)[C@H]21, O=c1n(CC2CO2)c(=O)n(CC2CO2)c(=O)n1CC1CO1 (stereo not given), O=C1CCCCCN1, CCOC(=O)CC(CC(=O)OCC)(OC(C)=O)C(=O)OCC, On1ccccc1=S, C=CCCCCCCCCC(=O)O, COc1ccc(-n2nc(C(F)F)cc2-c2ccc(S(C)=O)cc2)cc1 (stereo not given), CC1(C)C(=O)N(Br)C(=O)N1Br, CCCN(C1CCN(C(=O)C2CCNCC2)CC1)[C@@H]1CCc2ccc(OC)cc2C1
